Data: PubChem BioAssay
Activity calls are given as the source filed them.

How the values were obtained:
[1] = tested on: Human papillomavirus type 1a protein E7 (residues 44-93); experiment: HPV1a E7 fragment binders on microarrays, primary screen, biochemical, small-molecule microarray, residues 44-93, 635 nm fluorescence (AID 1108); conditions: small-molecule microarray binding, fluorescence 635 nm; higher = more signal;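 further: E7 fragment applied at 1 µg/mL in TBST for 1 h at 4 C; score combines spot fluorescence with its signal to noise ratio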
[2] = modulators of HCV replicon luciferase signal, primary screen, HCV replication inhibitor project, Huh7 cells, luciferase reporter (AID 1109); conditions: 48 h, higher = more signal;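 further: huh7 hepatoma cells harbouring a luciferase neomycin HCV replicon reporter; luciferase luminescence as measure of HCV replicon replication; test concentration not given here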
[3] = molecular target: Left-right determination factor 2 (Homo sapiens) (UniProt O00292); experiment: LEFTY2 binders on small-molecule microarrays, primary screen, biochemical, small-molecule microarray, 635 nm fluorescence scan (AID 1110); conditions: LEFTY2 binding, higher = more signal
[4] = molecular target: Calmodulin-1 (Homo sapiens) (UniProt P0DP23); experiment: CALM1 binders on microarrays, EGTA buffer, profiling panel, biochemical, small-molecule microarray, Cy5-labelled CALM1 (AID 1111); conditions: Cy5-CALM1 binding fluorescence, higher = more signal;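 further: labelled calmodulin applied in Tris saline Tween buffer holding calcium plus EGTA and DTT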
[5] = molecular target: Calmodulin-1 (Homo sapiens) (UniProt P0DP23); experiment: calcium-bound CALM1 binders on microarrays, profiling panel, artefact control for SMM control-protein annotation, biochemical, small-molecule microarray, Cy5-labelled CALM1, plus calcium (AID 1112); conditions: Cy5-CALM1 binding fluorescence, higher = more signal;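 further: score merges spot fluorescence with signal to noise from triplicate slides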
[6] = small-molecule microarray binders of probe aWnt5a, primary screen, biochemical, biotinylated probe, 635/667 nm fluorescence (AID 1113); conditions: higher = more signal;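 further: score merges 667 nm fluorescence intensity with signal-to-noise per printed feature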
[7] = small-molecule microarray binders of probe aShh, primary screen, biochemical, biotinylated probe, 635/667 nm fluorescence (AID 1114); conditions: higher = more signal;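 further: probe is biotin-labelled aShh protein from a stem cell growth factor screen; measures binding of labelled protein to compounds printed on the slide; score merges feature fluorescence at 667 nm with signal-to-noise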
[8] = small-molecule microarray binders of probe aNog, primary screen, biochemical, biotinylated probe, 635/667 nm fluorescence (AID 1115); conditions: higher = more signal;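 further: probe is biotinylated aNog protein used at 0.15 µg/mL for 1 h at 4 C; z-score combines 667 nm fluorescence of each spot with its signal to noise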
[9] = molecular target: Torsin-1A-interacting protein 1 (Homo sapiens) (UniProt Q5JTV8); experiment: LAP1 binders from COS7 cell lysate, primary screen, small-molecule microarray, 635/667 nm fluorescence (AID 1116); conditions: COS7-hLAP1 lysate binding, 635 nm fluorescence, higher = more signal
[10] = molecular target: Alpha-bungarotoxin (Bungarus multicinctus) (UniProt P60615); experiment: alpha-bungarotoxin binders on microarray, profiling panel, artefact control for SMM control protein annotation, biochemical, small-molecule microarray, Alexa647 label, 635/667 nm fluorescence (AID 1117); conditions: alpha-BTX-A647 binding fluorescence, higher = more signal
[11] = molecular target: Albumin (Bos taurus) (UniProt P02769); experiment: bovine serum albumin binders on microarray, profiling panel, artefact control for SMM control protein annotation, biochemical, small-molecule microarray, Alexa647 label, 635/667 nm fluorescence (AID 1118); conditions: BSA-A647 binding, fluorescence 635 nm, higher = more signal;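 further: score merges 667 nm emission intensity and signal-to-noise per printed compound spot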
[12] = small-molecule microarray binders of probe aXIP, primary screen, biochemical, NeuroSMM set, 635/667 nm fluorescence (AID 1119); conditions: higher = more signal, called active from +8 up or from −8 down;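 further: probe is the protein aXip251-270 applied at 1 µg/mL to compound-printed slides; binding of probe to printed compounds measured as 667 nm fluorescence plus signal to noise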
[13] = small-molecule binders of probe aNOTCH3, primary screen, biochemical, small-molecule microarray, 635/667 nm fluorescence (AID 1120); conditions: higher = more signal;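 further: probe is a biotin-tagged antibody raised against NOTCH3 rather than NOTCH3 protein; score merges spot fluorescence near 667 nm with spot signal to noise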
[14] = small-molecule binders of probe aNOTCH2, primary screen, biochemical, small-molecule microarray, 635/667 nm fluorescence (AID 1121); conditions: higher = more signal;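 further: score merges feature fluorescence read at 667 nm with its signal to noise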
[15] = molecular target: Carbonic anhydrase 2 (Homo sapiens) (UniProt P00918); experiment: CAII small-molecule binders, profiling panel, biochemical, small-molecule microarray, Alexa647-labelled CAII (AID 1122); conditions: CAII-A647 binding fluorescence, higher = more signal
[16] = COS7 lysate on small-molecule microarray, probe aHis, 635 nm (AID 1123); conditions: COS7 cell lysate, fluorescence, higher = more signal;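 further: z-score combines 667nm fluorescence intensity with signal-to-noise per printed compound spot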
[17] = compound binding in COS7 lysate, probe aLAP1, primary screen, cell lysate, small-molecule microarray (AID 1124); conditions: probe aLAP1, fluorescence, higher = more signal;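 further: lysate comes from COS7 cells expressing LAP1 and is applied at 0.3 µg/mL; score merges spot fluorescence near 667 nm with signal-to-noise over triplicate slides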
[18] = tested on: Sam68 (KHDRBS1); experiment: Sam68 small-molecule binders, primary screen, biochemical, small-molecule microarray, 635 nm fluorescence (AID 1125); conditions: small-molecule microarray binding, higher = more signal;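 further: score merges 667 nm channel intensity with signal to noise over triplicate slides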
[19] = tested on: Chordin-like protein 2 (CHRDL2); experiment: CHRDL2 small-molecule binders, primary screen, biochemical, small-molecule microarray, 635 nm fluorescence (AID 1126); conditions: small-molecule microarray binding, fluorescence 635 nm; higher = more signal;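 further: printed compound slides probed with Chrdl2 protein at 4 µg/mL for 1 h at 4 C; score merges 667 nm emission intensity with signal to noise over three replicate slides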
[20] = molecular target: Concanavalin-A (Canavalia ensiformis) (UniProt P02866); experiment: ConA small-molecule binders, primary screen, artefact control for SMM control protein annotation, biochemical, small-molecule microarray, Alexa647 label, 635 nm (AID 1127); conditions: ConA-A647 binding fluorescence, higher = more signal;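 further: z combines 667 nm emission intensity with signal-to-noise across three replicate slides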
Concanavalin-A (Canavalia ensiformis), sequence (P02866 whole entry, looked up): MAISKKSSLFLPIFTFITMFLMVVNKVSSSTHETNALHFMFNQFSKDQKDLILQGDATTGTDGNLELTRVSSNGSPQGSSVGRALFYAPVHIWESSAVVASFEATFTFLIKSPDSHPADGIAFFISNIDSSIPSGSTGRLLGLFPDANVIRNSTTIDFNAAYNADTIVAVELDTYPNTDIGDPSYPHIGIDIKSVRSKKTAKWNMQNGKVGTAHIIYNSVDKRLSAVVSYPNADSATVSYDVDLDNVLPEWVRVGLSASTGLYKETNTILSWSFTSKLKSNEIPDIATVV

Torsin-1A-interacting protein 1 (Homo sapiens), sequence (Q5JTV8 whole entry, looked up): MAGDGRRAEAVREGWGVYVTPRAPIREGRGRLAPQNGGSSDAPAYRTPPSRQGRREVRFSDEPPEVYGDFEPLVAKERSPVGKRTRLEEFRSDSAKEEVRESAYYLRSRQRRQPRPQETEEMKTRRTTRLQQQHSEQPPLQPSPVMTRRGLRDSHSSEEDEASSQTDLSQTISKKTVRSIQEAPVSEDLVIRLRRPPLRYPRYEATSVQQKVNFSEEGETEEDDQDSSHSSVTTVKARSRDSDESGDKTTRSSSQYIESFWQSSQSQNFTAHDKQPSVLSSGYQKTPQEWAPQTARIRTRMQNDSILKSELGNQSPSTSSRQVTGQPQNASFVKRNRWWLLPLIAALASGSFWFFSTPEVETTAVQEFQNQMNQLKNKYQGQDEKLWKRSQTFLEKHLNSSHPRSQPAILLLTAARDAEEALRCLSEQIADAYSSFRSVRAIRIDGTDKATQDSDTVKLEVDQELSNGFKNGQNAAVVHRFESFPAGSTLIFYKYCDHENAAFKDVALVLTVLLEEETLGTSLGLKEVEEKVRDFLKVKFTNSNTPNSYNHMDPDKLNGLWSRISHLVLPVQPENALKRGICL
Left-right determination factor 2 (Homo sapiens), sequence (O00292 whole entry, looked up): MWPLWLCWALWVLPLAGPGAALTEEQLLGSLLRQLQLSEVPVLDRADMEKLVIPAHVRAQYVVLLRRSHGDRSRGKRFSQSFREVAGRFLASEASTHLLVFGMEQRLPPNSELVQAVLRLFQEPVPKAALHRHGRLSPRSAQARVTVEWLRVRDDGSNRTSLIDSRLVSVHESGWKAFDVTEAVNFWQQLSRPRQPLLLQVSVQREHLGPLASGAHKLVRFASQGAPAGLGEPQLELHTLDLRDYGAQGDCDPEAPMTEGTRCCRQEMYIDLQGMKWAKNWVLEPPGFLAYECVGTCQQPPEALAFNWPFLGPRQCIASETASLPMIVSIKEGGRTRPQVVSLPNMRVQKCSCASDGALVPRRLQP
Albumin (Bos taurus), sequence (P02769 whole entry, looked up): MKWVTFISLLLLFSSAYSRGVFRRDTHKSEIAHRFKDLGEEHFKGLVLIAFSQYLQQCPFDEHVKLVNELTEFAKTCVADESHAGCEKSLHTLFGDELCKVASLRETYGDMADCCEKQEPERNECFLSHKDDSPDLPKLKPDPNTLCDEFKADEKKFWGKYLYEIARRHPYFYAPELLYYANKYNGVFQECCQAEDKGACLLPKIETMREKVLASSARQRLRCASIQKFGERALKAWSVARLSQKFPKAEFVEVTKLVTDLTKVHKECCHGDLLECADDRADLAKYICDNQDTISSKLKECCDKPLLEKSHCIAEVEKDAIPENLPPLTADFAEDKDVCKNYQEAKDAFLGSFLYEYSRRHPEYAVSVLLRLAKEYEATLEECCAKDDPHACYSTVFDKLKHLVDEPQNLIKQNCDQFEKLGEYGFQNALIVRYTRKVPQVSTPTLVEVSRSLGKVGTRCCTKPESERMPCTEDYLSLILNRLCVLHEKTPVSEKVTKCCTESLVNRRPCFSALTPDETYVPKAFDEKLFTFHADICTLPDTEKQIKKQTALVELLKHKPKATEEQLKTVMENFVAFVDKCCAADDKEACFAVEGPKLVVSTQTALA
Alpha-bungarotoxin (Bungarus multicinctus), sequence (P60615 whole entry, looked up): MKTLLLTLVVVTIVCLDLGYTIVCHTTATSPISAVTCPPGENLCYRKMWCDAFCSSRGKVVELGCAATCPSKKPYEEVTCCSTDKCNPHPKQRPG

| SMILES | composite z-score [1] | z-score [2] | composite z-score [3] | composite z-score [4] | composite z-score [5] | composite z-score [6] | composite z-score [7] | composite z-score [8] | composite z-score [9] | composite z-score [10] | composite z-score [11] | composite Z-score [12] | composite z-score [13] | composite z-score [14] | composite z-score [15] | composite z-score [16] | composite z-score [17] | composite z-score [18] | composite z-score [19] | composite z-score [20] |
| --- | --- | --- | --- | --- | --- | --- | --- | --- | --- | --- | --- | --- | --- | --- | --- | --- | --- | --- | --- | --- |
| COc1ccccc1CN1C(=O)c2ccccc2[C@](Cc2ccccc2I)(C(=O)NC2CC2)[C@@H]1c1ccc(CO)cc1 | 1.43 | -1.93 | 0.471 | 0.654 | -0.265 | 0.0704 | 0.242 | -0.354 | 1.69 | 1.38 | 0.0506 | 0.0161 (inactive) | -0.0208 | -0.0878 | 0.548 | 2.11 | 0.524 | 1.32 | 0.245 | 1.14 |
| CCCCC(=C=CC[C@H](O)c1ccccc1OCCO)C[C@H](O)c1cc(Cl)cc(Cl)c1O | 0.405 | -1.18 | -0.408 | 0.684 | 0.466 | -0.0445 | 0.0278 | 0.22 | 0.582 | 0.876 | 0.233 | 0.45 (inactive) | -0.0448 | -0.175 | 0.649 | 0.499 | 0.569 | 0.811 | -0.473 | 0.907 |
| COC(=O)[C@@]1(Cc2ccccc2)[C@H]2c3cc(C(=O)N(C)C)n(Cc4ccccc4)c3C[C@H]2CN1C(=O)c1ccccc1 | 0.104 | -1.13 | -0.586 | 0.733 | 0.0453 | 0.3 | 1.63 | 0.837 | 0.706 | 0.273 | 0.75 | 0.047 (inactive) | 0.184 | -0.0895 | 0.749 | 1.41 | -0.469 | -0.0506 | -0.539 | 0.919 |
| C=CC[C@]1(C(=O)O)N=C(c2ccc(OCCCO)cc2)O[C@H]1c1ccccc1CN=[N+]=[N-] | -0.907 | -0.439 | -0.46 | 0.371 | 0.939 | -0.0977 | -0.0209 | -0.0554 | 0.371 | -0.445 | 0.659 | 0.168 (inactive) | -0.0447 | -0.157 | 0.876 | 1.23 | -0.201 | -0.103 | 0.0037 | 0.0681 |
| O=C1OCCC=C[C@H]2OC34C=CCN(CCN5CCOCC5)C(=O)[C@H]3N(CCO)C(=O)[C@@H]4C12 (stereo not given in full) | -1.74 | 0.18 | 0.601 | -1.72 | -1.21 | -0.181 | -0.338 | -0.467 | 0.0029 | -1.01 | -0.188 | -0.7 (inactive) | 0.16 | -0.202 | 0.72 | -0.219 | -0.193 | -1.08 | 0.112 | -0.916 |
| [N-]=[N+]=NCc1ccccc1C[C@]1(C(=O)NCCN2CCOCC2)N=C(c2ccc(OCCCO)cc2)O[C@H]1c1ccccc1CN=[N+]=[N-] | 1.43 | -3.91 | 0.278 | 0.86 | 0.368 | -0.124 | -0.146 | -0.158 | 1.59 | 1.28 | 0.825 | -0.0191 (inactive) | 0.399 | -0.0474 | 0.337 | -0.827 | 0.736 | 1.13 | -0.0255 | 1.05 |
| COc1ccc([Si](C)(C)[C@@H]2[C@@H](CC(=O)N3Cc4ccccc4C[C@H]3CO)O[C@]3(C(=O)N(Cc4cccc(N5C(=O)COc6ccccc65)c4)c4ccccc43)[C@H]2C)cc1 | 1.2 | -3.61 | 0.806 | 1.39 | 0.0626 | -0.103 | -0.214 | -0.253 | 0.875 | 0.875 | 0.566 | 1.33 (inactive) | 0.0905 | -0.177 | 0.423 | 0.629 | 0.344 | 1.07 | 0.692 | 1.11 |
| CN(C)CCCC[C@@H]1NC(=O)[C@@H]2C[C@H](C(=O)NCCCCCN)[C@H](c3ccc(O)cc3)N2C1=O | 0.0063 | 0.285 | -0.93 | 1.99 | 1.42 | -0.208 | -0.026 | 0.262 | 0.777 | 1.19 | 0.932 | 0.351 (inactive) | 0.0229 | -0.0478 | 0.462 | 0.984 | 0.443 | 1 | -1.76 | 1.1 |
| C=CCOC(=O)[C@H]1[C@@H]2C(=O)O[C@@H](c3ccccc3)[C@@H](c3ccccc3)N2[C@@H](c2ccc(OCCOC(=O)[C@H]3C[C@H]4C(=O)N[C@@H](CCCC[N+](C)(C)C)C(=O)N4[C@H]3c3ccc(O)cc3)cc2)[C@]12C(=O)Nc1ccccc12 | 0.411 | -0.581 | -0.196 | -0.217 | -0.687 | -0.148 | 0.0469 | -0.32 | 0.569 | 0.717 | -0.317 | 0.0338 (inactive) | 0.0306 | -0.14 | 0.456 | 0.776 | 0.411 | 0.028 | 0.518 | 0.843 |
| O=C1C2C=CC(C(O)c3ccc(B(O)O)cc3)N(Nc3ccc([N+](=O)[O-])cc3)C2C(=O)N1c1ccccc1 (stereo not given) | 1.38 | -4.39 | 0.528 | 0.394 | 0.218 | -0.0107 | -0.0146 | 0.46 | 0.151 | 0.435 | 0.832 | 0.142 (inactive) | 0.172 | -0.0439 | 0.654 | 2.02 | 0.588 | 1.32 | 0.262 | 0.738 |
| CN1C(=O)C2C=CC(C(O)C(c3ccccc3)c3ccccc3)N(Nc3ccccc3)C2C1=O (stereo not given) | 1.42 | -1.13 | -0.0076 | 1.29 | 0.567 | 0.137 | 0.216 | 0.713 | 0.597 | 1.34 | 0.959 | 0.462 (inactive) | 0.466 | 0.0018 | 0.453 | 2.72 | -0.167 | 1.31 | 0.106 | 1.16 |
